# The list is not random: actives were taken first. Their share in the collection is about 27%.
# CYP2C9 activ: increases human cytochrome P450 2C9 activity; P11712; 96,000 tested, 1.4% active; activation factor at 5 µM; recombinant CYP2C9, luciferin-H conversion, luminescence; hits give high values; factor 1 = untreated enzyme, 0 = blocked;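 active = activation factor of 2 or more for CYP2C9 at a 5 µM dose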;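 note: 0 = sulfaphenazole-blocked wells and 1 = vehicle-only wells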
# sEH inhibitor: soluble epoxide hydrolase (human) inhibition | recombinant human sEH enzymatic activity assay | P34913 | inhibition, % at 2 µM | AID 707 | 91,000 tested, 0.34% active; in the data active = inhibition above about 80%
# CYP2C19 act: activators of human cytochrome P450 2C19; recombinant CYP2C19, luciferin-H EGE luminescence; hits give high values; 0 = fully inhibited enzyme, 1 = untreated enzyme; P33261; activation factor at 5 µM; 96,000 tested, under 10 active;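 active = activation factor of at least 2 at 5 µM in the primary screen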;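 note: 0 = wells with 2.5 mM tranylcypromine and 1 = vehicle-only wells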
# Target sequence (P33261 whole entry, looked up): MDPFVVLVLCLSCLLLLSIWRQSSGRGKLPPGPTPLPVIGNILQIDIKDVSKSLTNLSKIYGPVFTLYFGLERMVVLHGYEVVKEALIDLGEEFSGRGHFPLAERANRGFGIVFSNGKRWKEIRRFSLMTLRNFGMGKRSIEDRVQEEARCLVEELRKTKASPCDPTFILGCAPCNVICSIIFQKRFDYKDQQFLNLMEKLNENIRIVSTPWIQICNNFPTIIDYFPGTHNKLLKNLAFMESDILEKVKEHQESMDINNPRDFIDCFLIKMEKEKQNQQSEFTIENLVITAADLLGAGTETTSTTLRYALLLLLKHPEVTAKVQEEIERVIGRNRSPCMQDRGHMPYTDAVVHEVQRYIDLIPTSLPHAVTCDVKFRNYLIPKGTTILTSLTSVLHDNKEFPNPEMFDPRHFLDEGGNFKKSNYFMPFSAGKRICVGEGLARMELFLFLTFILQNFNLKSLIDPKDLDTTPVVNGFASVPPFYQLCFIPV
# CYP2C19 inhib: blocks human cytochrome P450 2C19 | 96,000 tested, 21% active | inhibition, % at 5 µM | P33261 | CYP2C19 Supersomes, luciferin-H EGE luminescence, 30 min;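 active = CYP2C19 inhibition above a set limit at 5 µM in the primary screen, cut at about 50% in these data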;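 note: plate controls were negative control wells for no effect and 2.5 mM tranylcypromine positive control for full effect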
# CYP2C9 inhib: human CYP2C9 inhibition; P11712; CYP2C9 Supersomes, luciferin-H conversion, luminescence; inhibition, % at 5 µM; 96,000 tested, 20% active; AID 777;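 active = blocking of liver enzyme CYP2C9 beyond about 50% at 5 µM, limit read from the data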
# sEH activator: increases human soluble epoxide hydrolase activity; P34913; purified human sEH enzymatic activity, activator screen; activation, % at 2 µM; 91,000 tested, 0.04% active; AID 717; in the data active = activation above about 37%
# An asterisk follows results filed as active; nt = not tested or not shown.
SMILES,CYP2C9 activ,sEH inhibitor,CYP2C19 act,CYP2C19 inhib,CYP2C9 inhib,sEH activator
O=C1N/C(=N/Nc2ccccc2)S/C1=C\c1ccccc1,0.3,12.7,0.5,52.8*,67.1*,-9.9
NC(=O)C1CCN(S(=O)(=O)c2cccc(S(=O)(=O)N3CCCCC3)c2)CC1,0.6,nt,0.9,13.6,36.2,nt
CCCC(C)C(=O)Nc1ccc(C(N)=O)cc1 (stereo not given),1.2,-2.1,1.1,-14.0,-20.2,4.5
CC(C)c1nnc(NC(=O)c2sc3ccccc3c2Cl)s1,0.9,7.4,1,2.3,14.2,-5.7
N#C/C(C(=O)N1CCOCC1)=C1/SC=C(c2ccccc2)N1c1ccccc1,nt,-5.1,nt,nt,nt,7.6
Cc1ccc(Nc2nnns2)cc1C,0.7,9.7,0.6,39.8,34.5,-6.7
COc1ccc(N2CCN(C(=O)CCn3nnc4ccccc43)CC2)cc1,1,10.3,0.8,20.9,4.4,-11.4
CC(C)(C)n1cnc2cc(NS(=O)(=O)c3ccc(Br)cc3)ccc21,0,2.2,0,100.3*,98.6*,-0.8
COc1ccc(N2C(=O)NC3CC2(C)Oc2ccccc23)cc1OC (stereo not given),1.2,-13.2,1.1,-9.8,-18.7,11.0
O=C(Nc1cccc(C(F)(F)F)c1)N1CCC(c2nc(-c3ccc(F)cc3)no2)CC1,0.4,93.4*,0.6,41.3,56.1*,-93.4
Cc1cc(NC(=O)CSc2nc3ccccc3c(=O)n2C(C)c2ccccc2)no1 (stereo not given),0.9,-7.2,0.2,82.4*,14.3,1.3
c1ccc2c(N3CCCC3)nc(-c3ccncc3)nc2c1,0.5,4.2,0.2,84.5*,48.1,-4.7
O=S(=O)(c1ccc(Cl)c(Cl)c1)c1snnc1-c1ccccc1,0.1,4.5,0,98.7*,90.2*,-1.5
COc1ccc(CCNC(=O)CN2CCN(c3cccc(C(F)(F)F)c3)CC2)cc1,0.2,16.2,0.2,76.4*,75.5*,-17.6
CC(CCc1ccccc1)NC(=O)C1CCCN(c2nnc(-n3cccc3)s2)C1 (stereo not given),nt,24.7,nt,nt,nt,-24.7
COc1ccc2c(c1OC)C(=O)OC2CC(=O)O (stereo not given),1.1,6.6,1.1,-12.3,-6.0,-6.7
CC(C)=CCCC(C)NC(=O)NC1CCCCC1 (stereo not given),nt,90.7*,nt,nt,nt,-90.5
Cc1nnc(SCc2ccc(Cl)cc2Cl)[nH]c1=O,0.2,5.4,0.9,11.0,80.5*,-7.2
O=C(CSc1nc2ccccc2o1)Nc1nc2ccccc2s1,0.9,8.6,0.9,9.7,12.0,-8.3
O=C(NNC(=S)Nc1ccccc1)c1ccncc1,0.3,2.8,0.3,69.5*,69.2*,-2.1
Cc1cc(N2CCC(C(=O)N3CCN(c4cccc(C)c4C)CC3)CC2)n2ncnc2n1,1.3,nt,1.1,-8.9,-33.2,nt
CS(=O)(=O)N1Cc2ccccc2CC1C(=O)OCC(=O)Nc1ccc2ccccc2c1 (stereo not given),0.9,11.1,1,0.0,7.4,-11.8
CN(C)c1ccnc(NCc2ccccc2)c1C#N,0.6,-4.0,0.3,66.9*,38.6,2.4
CC(=O)OC(/C(O)=C(\C#N)c1nc2ccccc2[nH]1)c1ccccc1 (stereo not given),0.3,1.3,0.7,34.3,65.9*,-1.6
O=C(CCN1C(=O)c2ccccc2C1=O)Nc1cc(F)ccc1F,0.7,10.7,1,-0.7,30.1,-9.4
SMILES,CYP2C9 activ,sEH inhibitor,CYP2C19 act,CYP2C19 inhib,CYP2C9 inhib,sEH activator
N#Cc1c(-c2ccc(Cl)cc2)nc2n(c1=O)CCCS2,0.7,13.4,0.5,49.0,33.4,-11.9
Cc1ccc(S(=O)(=O)N(C)CC(=O)Nc2nc3ccccc3s2)cc1,1,0.8,0.8,16.1,2.2,-1.2
O=S(=O)(NCCc1ccccc1)c1cccc2nsnc12,0.4,4.0,0,99.4*,59.4*,-5.8
Cc1nn(C)c(C)c1CN(C)S(=O)(=O)c1ccc2ccccc2c1,nt,3.5,nt,nt,nt,-3.5
Cc1ccc(S(=O)(=O)N(CC(=O)NCc2ccco2)Cc2ccccc2F)cc1,0.4,-5.5,0.6,36.9,61.7*,2.9
CCOC(=O)c1ccc(NC(=O)CN2C(=O)C(=O)N(CC(C)C)C2=O)cc1,1,7.2,0.9,6.7,-4.1,-5.0
COc1cc(Sc2ccc(C)cc2)c(OC)cc1N,0.6,-20.9,0.3,67.9*,35.2,19.1
CC1CCCCN1CC(=O)Nc1sc2c(c1C#N)CCC2 (stereo not given),0.4,8.2,0.5,50.9*,61.1*,-7.7
Nc1nc(SCC(=O)NCCCN2CCOCC2)nc2sc3c(c12)CCC3,1.1,10.7,1,4.8,-6.9,-11.2
O=c1[nH]c2ccccc2n1Cc1ccccc1,1,-21.3,0.7,26.7,2.0,19.4
COc1ccccc1NC(=O)CN(Cc1ccco1)C(=O)c1ccc(-n2nc(C)cc2C)cc1,0.1,-9.0,0.9,11.1,94.1*,8.5
COCc1cc(C)nc(N)c1C#N,1.1,nt,1.3,-25.1,-8.8,nt
Cc1cccc2cc(CN(Cc3cccnc3)C(=O)c3ccncc3)c(=O)[nH]c12,0.4,nt,0.3,73.3*,60.7*,nt
COC(=O)c1[nH]c2ccc(F)cc2c1NS(=O)(=O)c1ccc(OC)cc1OC,0.6,7.5,0.4,55.7*,41.6,-8.2
Brc1ccc2ncnc(Nc3cccc4ccccc34)c2c1,0.4,-8.1,0.2,80.1*,59.0*,5.9
COC(=O)C12CC3CC(C1)CC(n1cnc(Cl)n1)(C3)C2,nt,5.0,nt,nt,nt,-2.7
Cc1ccc(Cn2cc(SCC(=O)Nc3nccs3)c3ccccc32)cc1,0.1,-10.9,1.1,-9.8,91.0*,9.2
C=CCOC(=O)c1[nH]c2c(c1C)C(=O)CC(c1ccco1)C2 (stereo not given),0.2,nt,0,95.8*,79.5*,nt
Cc1ccc(C(=O)NC(=S)Nc2cccc3c(C)cc(C)nc23)cc1,0.9,-15.4,0.9,9.3,10.5,13.7
O=C1C(c2ccccc2)SC(=Nc2ccccc2)N1S(=O)(=O)c1ccccc1 (stereo not given),1,3.2,1,4.4,-4.9,-5.1
c1coc(CN2CCN(C(c3cccs3)c3nnnn3C3CCCC3)CC2)c1 (stereo not given),0.8,-3.3,0.7,27.6,21.4,6.9
CCOc1ncccc1C(=O)N1CCN(Cc2ccc3c(c2)OCO3)CC1,0.5,-6.5,0.2,82.5*,54.7*,5.8
O=C(COC(=O)C1CCN(C(=O)c2ccc(Cl)cc2)CC1)c1ccco1,0.7,8.5,0.6,36.9,30.6,-8.0
CCCCCCC1CC(CSc2ncn[nH]2)OC1=O (stereo not given),0.3,nt,0.1,90.9*,66.7*,nt
Cc1ccc(CNC(=O)CSc2nnnn2C)cc1,0.8,-4.6,0.8,16.2,24.2,3.0
SMILES,CYP2C9 activ,sEH inhibitor,CYP2C19 act,CYP2C19 inhib,CYP2C9 inhib,sEH activator
Cc1ccc2c(c1)C(C)CC(C)(C)N2C(=O)NC1CCCCC1 (stereo not given),1.4,56.4,0.9,12.4,-37.9,-56.6
Cc1ccc(-n2nnnc2SCC(=O)N2c3ccccc3NC(=O)C2(C)C)cc1,0.9,-22.0,0.9,11.3,12.8,21.3
CCC(=O)N1c2ccc(S(=O)(=O)N(CCO)Cc3ccccc3)cc2CC1C (stereo not given),0.4,nt,0.5,51.9*,56.2*,nt
CCc1ccc(N(C(=O)c2csnn2)C(C(=O)NCc2ccccc2)c2ccco2)cc1 (stereo not given),0.6,-4.9,0.5,47.1,43.2,5.4
CC(NC(=O)COc1ccc(Oc2ccccc2)cc1)C(=O)O (stereo not given),1.1,-17.2,1.2,-15.3,-7.4,15.0
C=CCn1c(SCC(=O)Nc2ccccc2C)nnc1-c1ccncc1,0.8,8.2,0.3,74.4*,23.1,-8.0
